Data: PubChem BioAssay (Tox21)
Values joined by “and” are separate entries in the source; they are usually repeats but may differ in a detail not shown here. Equal entries are not always repeated. Inconclusive results are not listed. Active and inactive are the calls of the source. Unless noted, the call rests on the fitted dose curve; in most records, active means well fitted curve in the direction sought with a large enough effect in the repeat runs; inconclusive means weak or mixed curves; inactive means no such curve, though single readings can be large; an effect the other way counts as inactive or inconclusive.

Columns and labels:
[1] = qHTS assay to identify small molecule agonists of the RXR signaling pathway - cell viability counter screen (AID 1159529); further: nearly all actives have a fitted effect of over 50% in size; further: potency means the concentration at half of the fitted maximal effect
Summary of the method: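 RXR-alpha-UAS-bla HEK 293T cells in medium with 2% charcoal-stripped FBS were preincubated 5 hr, then exposed to compounds for 16 hr at 37 C. Viability was read as CellTiter-Glo luminescence after 30 min at room temperature.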

[2] = qHTS assay to identify small molecule antagonists of the retinoid acid receptor (RAR) signaling pathway - cell viability counter screen (AID 1159551); further: nearly all actives have a fitted effect of over 35% in size; further: potency means the concentration at half of the fitted maximal effect
Summary of the method: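 C3RL4 cells were seeded overnight at 37 C, then treated with compounds plus 1 uM (final) retinol for 6 h at 37 C. Viability was read as ATP by CellTiter-Glo luminescence after 30 min at room temperature.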

[3] = qHTS assay to identify small molecule antagonists of the retinoic acid receptor (RAR) signaling pathway (AID 1159552; further: nearly all actives have a fitted effect of over 50% in size; further: potency means the concentration at half of the fitted maximal effect)
Summary of the method: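 RARE-luc C3RL4 cells; cpds + 1 uM (final) retinol, 6 hr, 37 C/5% CO2; luciferase reagent, 30 min RT, luminescence readout. Inhibitors of retinol-driven signal scored.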

[4] = qHTS assay to identify small molecule agonists of the retinoic acid receptor (RAR) signaling pathway (AID 1159553)
Summary of the method: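 C3RL4 cells carrying a RARE luciferase reporter were plated overnight at 37 C, then exposed to compounds in DMSO for 6 hr at 37 C and 5% CO2. Luminescence was read 30 min after luciferase reagent addition at room temperature.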

[5] = qHTS assay to identify small molecule antagonists of the estrogen related receptor (ERR) signaling pathway from Tox21 library - cell viability counter screen (AID 1224834); further: nearly all actives have a fitted effect of over 30% in size; further: potency means the concentration at half of the fitted maximal effect
Summary of the method: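 ERR reporter cells were plated 6 h before compound addition, then exposed to test compounds in DMSO for 17.5 h at 37 C. Viability was read as CellTiter-Fluor fluorescence after a 30-minute incubation at 37 C.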

[6] = target: Luciferin 4-monooxygenase (Photinus pyralis) (UniProt P08659); test: qHTS assay to identify small molecule inhibitors of firefly luciferase (AID 1224835); further: nearly all actives have a fitted effect of over 25% in size; further: potency means the concentration at half of the fitted maximal effect
Luciferin 4-monooxygenase (Photinus pyralis), sequence (P08659 whole entry, looked up): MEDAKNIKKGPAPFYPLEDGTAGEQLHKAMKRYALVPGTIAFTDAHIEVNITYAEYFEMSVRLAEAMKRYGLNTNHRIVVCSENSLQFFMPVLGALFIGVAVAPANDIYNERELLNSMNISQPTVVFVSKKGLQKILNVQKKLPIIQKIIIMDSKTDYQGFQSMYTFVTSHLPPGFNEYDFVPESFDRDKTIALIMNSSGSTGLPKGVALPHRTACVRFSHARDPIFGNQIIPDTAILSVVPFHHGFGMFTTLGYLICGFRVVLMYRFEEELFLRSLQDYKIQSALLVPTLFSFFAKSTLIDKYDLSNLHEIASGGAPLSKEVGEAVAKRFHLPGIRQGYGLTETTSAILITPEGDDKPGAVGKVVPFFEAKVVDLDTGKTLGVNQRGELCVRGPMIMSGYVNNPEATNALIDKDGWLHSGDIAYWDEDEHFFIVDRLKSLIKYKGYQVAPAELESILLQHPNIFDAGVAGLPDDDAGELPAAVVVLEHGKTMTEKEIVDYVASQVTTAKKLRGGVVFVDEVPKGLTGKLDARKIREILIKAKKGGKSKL
Summary of the method: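 Biochemical qHTS: compounds run as interplate titrations against purified firefly enzyme, with D-luciferin and ATP each at its KM concentration. Light output recorded by CCD imaging.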

[7] = qHTS assay to identify small molecule agonists of the constitutive androstane receptor (CAR) signaling pathway - cell viability counter screen (AID 1224836); further: nearly all actives have a fitted effect of over 45% in size; further: potency means the concentration at half of the fitted maximal effect
Summary of the method: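 HepG2 cells stably carrying hCAR and a CYP2B6-2.2kb reporter were plated 4 h, then given compounds at 15 concentrations plus PK11195 (final 0.75 uM). After 23 h at 37 C, viability was read by CellTiter-Fluor fluorescence.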

[8] = qHTS assay to identify small molecule antagonists of the constitutive androstane receptor (CAR) signaling pathway - cell viability counter screen (AID 1224837); further: nearly all actives have a fitted effect of over 45% in size; further: potency means the concentration at half of the fitted maximal effect
Summary of the method: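 HepG2 cells stably expressing hCAR and a CYP2B6-2.2kb reporter were plated and pre-incubated 4 hr at 37 C/5% CO2, then given compounds at 15 concentrations plus 50 nM CITCO (final). After 23 hr, viability was read by CellTiter-Fluor fluorescence.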

[9] = target: Nuclear receptor subfamily 1 group I member 3 (Homo sapiens) (UniProt Q14994); test: qHTS assay to identify small molecule antagonists of the constitutive androstane receptor (CAR) signaling pathway (AID 1224838); further: nearly all actives have a fitted effect of over 40% in size; further: potency means the concentration at half of the fitted maximal effect
Nuclear receptor subfamily 1 group I member 3 (Homo sapiens), sequence (Q14994 whole entry, looked up): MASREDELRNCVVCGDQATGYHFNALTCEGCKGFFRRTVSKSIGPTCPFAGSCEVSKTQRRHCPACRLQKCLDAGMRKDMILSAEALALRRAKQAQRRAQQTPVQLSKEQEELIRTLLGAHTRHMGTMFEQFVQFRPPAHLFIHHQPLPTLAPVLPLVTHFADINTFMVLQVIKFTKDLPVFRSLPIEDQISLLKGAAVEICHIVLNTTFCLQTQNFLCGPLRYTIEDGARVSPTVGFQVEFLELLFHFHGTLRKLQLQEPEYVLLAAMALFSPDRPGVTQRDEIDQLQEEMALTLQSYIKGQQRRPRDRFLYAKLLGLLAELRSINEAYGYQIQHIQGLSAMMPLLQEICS
Summary of the method: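 HepG2 cells stably co-transfected with hCAR and a CYP2B6-2.2kb luciferase reporter were seeded 4 h before compound addition at 15 concentrations. Cells were stimulated with 50 nM CITCO (final) for 24 h at 37 C; luciferase luminescence was then read.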

[10] = target: Nuclear receptor subfamily 1 group I member 3 (Homo sapiens) (UniProt Q14994); test: qHTS assay to identify small molecule agonists of the constitutive androstane receptor (CAR) signaling pathway (AID 1224839); further: nearly all actives have a fitted effect of over 15% in size; further: potency means the concentration at half of the fitted maximal effect
Summary of the method: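 HepG2 cells stably expressing hCAR and a CYP2B6-2.2kb luciferase reporter were treated with compounds at 15 concentrations plus 0.75 uM PK11195 (final) for 24 h at 37 C; luminescence was read after ONE-Glo addition.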

[11] = target: Thyrotropin receptor (Homo sapiens) (UniProt P16473); test: qHTS assay to identify small molecule agonists of the thyroid stimulating hormone receptor (TSHR) signaling pathway (AID 1224843; calls by dose curve; further: nearly all actives have a fitted effect of over 45% in size; further: potency means the concentration at half of the fitted maximal effect)
Thyrotropin receptor (Homo sapiens), sequence (P16473 whole entry, looked up): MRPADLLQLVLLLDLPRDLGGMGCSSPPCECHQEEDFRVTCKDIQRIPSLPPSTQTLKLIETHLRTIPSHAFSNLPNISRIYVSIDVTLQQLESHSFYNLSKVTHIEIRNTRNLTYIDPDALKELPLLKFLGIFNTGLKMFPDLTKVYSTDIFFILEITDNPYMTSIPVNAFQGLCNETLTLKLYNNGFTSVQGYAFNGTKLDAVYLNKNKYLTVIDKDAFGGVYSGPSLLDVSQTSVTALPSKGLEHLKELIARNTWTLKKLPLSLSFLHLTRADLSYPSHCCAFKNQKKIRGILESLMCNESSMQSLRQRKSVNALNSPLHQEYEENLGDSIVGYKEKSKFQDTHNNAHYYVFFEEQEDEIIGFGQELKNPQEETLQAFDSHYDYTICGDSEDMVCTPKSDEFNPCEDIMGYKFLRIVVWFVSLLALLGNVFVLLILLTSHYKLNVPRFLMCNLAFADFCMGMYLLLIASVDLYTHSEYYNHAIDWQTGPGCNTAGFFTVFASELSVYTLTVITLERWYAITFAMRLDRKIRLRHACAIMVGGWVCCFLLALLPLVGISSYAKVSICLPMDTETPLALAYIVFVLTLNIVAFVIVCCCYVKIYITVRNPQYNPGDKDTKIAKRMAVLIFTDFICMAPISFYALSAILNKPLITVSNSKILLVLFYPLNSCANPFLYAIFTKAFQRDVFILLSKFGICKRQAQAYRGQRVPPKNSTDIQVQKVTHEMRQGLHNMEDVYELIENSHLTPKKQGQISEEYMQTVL
Summary of the method: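 TSHR-HEK293 cells in agonist mode, 30 min room-temperature step, then cAMP measured by competitive HTRF (cAMP-d2 with anti-cAMP cryptate) after 1 h at room temperature. Tested at 15 concentrations in triplicate.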

[12] = qHTS assay to identify small molecule agonists of the estrogen related receptor signaling pathway with the pleiotropic PPARgamma coactivator (PGC) from Tox21 10K library (AID 1224842); further: nearly all actives have a fitted effect of over 15% in size
Summary of the method: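 PGC/ERR reporter cell line, 2,000 cells per well, incubated 6 h at 37 C before 23 nL compound in DMSO was added. After 18 h at 37 C, One-Glo luminescence read following 30 min at room temperature.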

[13] = qHTS assay to identify small molecule antagonists of the estrogen related receptor signaling pathway with the pleiotropic PPARgamma coactivator (PGC) from Tox21 10K library - cell viability counter screen (AID 1224840; active means well fitted cell-killing curve with a large enough effect in the repeat runs, not every such curve was filed as active; further: nearly all actives have a fitted effect of over 40% in size; further: potency means the concentration at half of the fitted maximal effect)
Summary of the method: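 PGC/ERR cells were seeded at 2,000 cells/well and left 6 hours at 37 C/5% CO2 before pin-tool addition of compounds in DMSO. After 17.5 hours at 37 C, CellTiter-Fluor was added and fluorescence read 30 minutes later.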

[14] = qHTS assay to identify small molecule antagonists of the estrogen related receptor signaling pathway with the pleiotropic PPARgamma coactivator (PGC) from Tox21 10K library (AID 1224841; call rule not given here; further: actives are mostly falling curves and most rising ones were filed inactive; nearly all actives have a fitted effect of over 50% in size; further: potency means the concentration at half of the fitted maximal effect)
Summary of the method: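 PGC/ERR reporter cells were seeded at 2,000 cells/well and held 6 hours at 37 C/5% CO2 before pin-tool addition of compounds in DMSO. After 18 hours at 37 C, One-Glo was added and luminescence read after 30 minutes at room temperature.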

Measured: Potency

CN(C)c1ccc(C2(c3ccc(N(C)C)cc3)OC(=O)c3cc(N(C)C)ccc32)cc1
not listed: [12] | [13] | [14]
inactive: all other assays above

C[C@@H](NCCCc1cccc(C(F)(F)F)c1)c1cccc2ccccc12
inactive: [6] | [10] | [12] | [11]
active: [1] 16.9 µM | [2] 33.5 µM | [3] 29.8 µM | [5] 29.8 µM

CC(=O)SC[C@@H](Cc1ccccc1)C(=O)NCC(=O)OCc1ccccc1
inactive: [1] | [2] | [3] | [5] | [6] | [7] | [8] | [13]

O=C(N/N=C/c1ccccc1O)c1ccncc1
active: [5] 9.44 µM | [6] 27.5 µM
not listed: [4] | [12] | [14]
inactive: all other assays above

CCC(C)(C)C1CCCCC1OC(C)=O (configuration not stated)
not listed: [4] | [5]
inactive: all other assays above

CCc1cc(SCc2sc(-c3ccc(C(F)(F)F)cc3)nc2CN2CCN(c3ccc(OC)cc3)CC2)ccc1OCC(=O)O
active: [1] 3.89 µM | [3] 61.1 µM | [5] 34.4 µM | [13] 34.4 µM | [14] 19.3 µM
not listed: [4] | [11] | [12]
inactive: all other assays above

Cc1cc(O)c(C(C)(C)C)cc1C(C)(C)C
active: [1] 21.9 µM | [2] 43.3 µM | [3] 54.5 µM | [5] 54.5 µM | [7] 61.1 µM | [13] 48.6 µM
inactive: [6] | [10] | [12]

C/C(=C(/OCCOc1ccc(Cl)cc1)c1ccc(Cl)cc1Cl)n1ccnc1
not listed: [4] | [12] | [14]
inactive: all other assays above

CC(C)(C)CC(C)(C)c1ccc(OCCOCC[N+](C)(C)Cc2ccccc2)cc1
inactive: [6] | [7] | [12]
active: [1] 6.91 µM and 4.77 µM | [2] 61.1 µM | [3] 43.2 µM and 29.8 µM | [5] 48.5 µM and 13.3 µM | [13] 48.5 µM | [14] 27.3 µM and 6.68 µM | [11] 13.7 µM and 11.9 µM

C=CC(=O)OCC(CO)(COCC(COC(=O)C=C)(COC(=O)C=C)COC(=O)C=C)COC(=O)C=C
active: [1] 8.6 µM | [2] 53.8 µM | [3] 7.6 µM | [5] 4.8 µM | [7] 6.78 µM | [8] 6.04 µM | [9] 5.38 µM | [13] 3.4 µM | [11] 6.04 µM
inactive: [6] | [10]

Oc1ccc2c(c1)-c1ccccc1C2
active: [10] 54.5 µM
not listed: [4] | [6]
inactive: all other assays above

N#CC1(c2ccc(F)cc2)CCC(=O)CC1
not listed: [4] | [12]
inactive: all other assays above

NC(=O)N1C(=O)C(C(=O)c2cc(Cl)cs2)c2cc(F)c(Cl)cc21 (configuration not stated)
active: [1] 49 µM | [5] 27.3 µM | [6] 71 µM | [13] 30.6 µM
inactive: [2] | [3] | [9] | [10] | [11]

O=[N+]([O-])c1ccccc1Nc1ccccc1
not listed: [4] | [10] | [12] | [14]
inactive: all other assays above

O=C(NO)C1(NS(=O)(=O)c2ccc(Oc3ccc(F)cc3)cc2)CCOCC1
inactive: [1] | [2] | [3] | [5] | [6] | [7] | [8] | [13]

C[n+]1ccn(Cc2ccccc2)c1
not listed: [4] | [7] | [8] | [9] | [10]
inactive: all other assays above

CC(C)(C)CC(C)(C)c1ccc(O)c(Cc2ccc(Cl)cc2Cl)c1
inactive: [6] | [10] | [11]
active: [1] 7.56 µM | [2] 26.6 µM | [3] 13.3 µM | [5] 23.7 µM | [13] 29.8 µM

CCCCCOC(=O)CCCC
not listed: [4] | [9] | [10] | [12] | [14]
inactive: all other assays above

C/C=C(\C)C(=O)OCc1ccccc1
active: [6] 63.3 µM
not listed: [4] | [9] | [10] | [12]
inactive: all other assays above

CCCCCCCC/C=C/CCCCCCCC1=NCCN1CCO
active: [1] 49 µM | [2] 68.6 µM | [3] 61.1 µM | [5] 54.5 µM | [8] 68.6 µM | [9] 61.1 µM
inactive: [6] | [10]
